Growth inhibition data for eight compounds are collected here from PubChem BioAssay (NCI).

Assay [1] is described as follows: NCI Yeast Anticancer Drug Screen. Data for the rad50 strain (AID 155).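 Also: 0% = growth of vehicle-only cultures of the same strain.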 The following applies: S. cerevisiae rad50 strain growth inhibition, stronger effect = higher value. Summed up: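 A DNA repair-deficient yeast mutant serves as the test organism; compound-induced growth inhibition is calculated against vehicle-treated cells.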
Assay [2] can be described thus: NCI Yeast Anticancer Drug Screen. Data for the mec2-1 strain (AID 157). The following applies: S. cerevisiae mec2-1 strain, stronger effect = higher value. Summed up:
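Test agents were screened against the mec2-1 yeast strain, with defined DNA repair or cell cycle alteration. Growth was scored as inhibition against vehicle-only controls.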

A short description of assay [3]: NCI Yeast Anticancer Drug Screen. Data for the sgs1 mgt1 strain (AID 161).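 Also: 0% = growth of cultures given vehicle only.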 The following applies: S. cerevisiae sgs1 mgt1 strain, stronger effect = higher value. In a few lines:
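Inhibition of yeast growth, normalised to vehicle-treated controls, is reported for a strain bearing genetic alterations in DNA damage repair.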

The nature of assay [4]: NCI Yeast Anticancer Drug Screen. Data for the cln2 rad14 strain (AID 165).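 Also: 0% = growth equal to vehicle treated cultures.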 The following applies: S. cerevisiae cln2 rad14 strain, stronger effect = higher value. Summed up: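 Growth of compound-exposed yeast (cln2 rad14 genotype) measured and expressed as inhibition relative to vehicle.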
Assay [5] in a line: NCI Yeast Anticancer Drug Screen. Data for the bub3 strain (AID 167). The following applies: S. cerevisiae bub3 mutant strain, stronger effect = higher value. In a few lines: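 Inhibition values come from growth of compound-treated mutant yeast normalised to vehicle-treated controls.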
Assay [6] can be described thus: NCI Yeast Anticancer Drug Screen. Data for the mlh1 rad18 strain (AID 175). The following applies: S. cerevisiae mlh1 rad18 strain growth inhibition, stronger effect = higher value. Summed up:
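In this whole-cell yeast screen, a strain with altered DNA damage repair is challenged with compound, and its growth is measured against matched vehicle-treated controls.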

[7] abbreviates: at 5.0 µM (retest, dose inferred, filed as 0.5).
The mark [8] stands for this setting: at 50.0 µM (retest, dose inferred, filed as 5.0).

The panel holds about 79,000 compounds, 15% with a hit somewhere; the sample as a whole holds those more often. Values without a mark were called inactive. The source made the active and inactive calls. Rule as the data show it: active = growth inhibition above about 70%; inactive = the rest.

Regarding `CN(C)C(=S)/N=c1\ss/c(=N\C(=S)N(C)C)n1-c1cccc(Cl)c1`, the growth inhibition in assay [1] (setting [7]) was 6%; in assay [1] (setting [8]), 8%; in assay [1] (at 50.0 µM) it was 95.9% (active); in assay [2] (setting [7]), 15%; in assay [2] (setting [8]), 2%; in assay [2] (at 50.0 µM) it was 95.2% (active). Moreover, the growth inhibition in assay [3] (setting [7]) was 4%; in assay [3] (setting [8]), 12%; in assay [3] (at 50.0 µM), 94% (active); in assay [4] (setting [7]) it was 4%; in assay [4] (setting [8]), -13%; in assay [4] (at 50.0 µM), 80.8% (active). Also, the growth inhibition was 3% in assay [5] (setting [7]); -4% in assay [5] (setting [8]); 96.2% (active) in assay [5] (at 50.0 µM); 5% in assay [6] (setting [7]); 3% in assay [6] (setting [8]); 94.2% (active) in assay [6] (at 50.0 µM).

As for `N/C(=N\OC(=O)Nc1ccccc1)c1ccccc1`, the growth inhibition in assay [1] (setting [7]) is 7%; in assay [1] (setting [8]), 51%; in assay [1] (at 50.0 µM) it was 42.1%; in assay [2] (setting [7]) it was 8%; in assay [2] (setting [8]) it was 40%; in assay [2] (at 50.0 µM), 33%. The growth inhibition is 13% in assay [3] (setting [7]); 70% (active) in assay [3] (setting [8]); 68% in assay [3] (at 50.0 µM); 2% in assay [4] (setting [7]); 38% in assay [4] (setting [8]); 32.2% in assay [4] (at 50.0 µM). Further, the growth inhibition in assay [5] (setting [7]) is -3%; in assay [5] (setting [8]) it was 24%; in assay [5] (at 50.0 µM), 11.7%; in assay [6] (setting [7]) it was 4%; in assay [6] (setting [8]), 76% (active); in assay [6] (at 50.0 µM), 58.6%.

Turning to `Cn1c(=O)[nH]c2nnc(-c3ccccc3)nc2c1=O`, the growth inhibition in assay [1] (setting [7]) was 7%; in assay [1] (setting [8]) it was 89% (active); in assay [1] (at 50.0 µM), 56.6%; in assay [2] (setting [7]), 6%; in assay [2] (setting [8]), 92% (active); in assay [2] (at 50.0 µM), 29.2%. Further, the growth inhibition in assay [3] (setting [7]) is 38%; in assay [3] (setting [8]), 92% (active); in assay [3] (at 50.0 µM), 61.5%; in assay [4] (setting [7]) it was -3%; in assay [4] (setting [8]) it was 89% (active); in assay [4] (at 50.0 µM), -13.7%. For the same compound, the growth inhibition in assay [5] (setting [7]) was 8%; in assay [5] (setting [8]) it was 93% (active); in assay [5] (at 50.0 µM), 33.4%; in assay [6] (setting [7]) it was 13%; in assay [6] (setting [8]), 90% (active); in assay [6] (at 50.0 µM), 68.1%.

Take `CCC(CO)Nc1nc2ccc(Br)cc2c2ccccc12` (centres undefined): the growth inhibition was 15% in assay [1] (setting [7]); 82% (active) in assay [1] (setting [8]); 76% (active) in assay [1] (at 50.0 µM); 4% in assay [2] (setting [7]); 59% in assay [2] (setting [8]); 49.5% in assay [2] (at 50.0 µM). The growth inhibition in assay [3] (setting [7]) is 5%; in assay [3] (setting [8]), 95% (active); in assay [3] (at 50.0 µM), 86% (active); in assay [4] (setting [7]) it was 0%; in assay [4] (setting [8]), 56%; in assay [4] (at 50.0 µM), 66%. Also, the growth inhibition in assay [5] (setting [7]) is 2%; in assay [5] (setting [8]) it was 84% (active); in assay [5] (at 50.0 µM) it was 63.6%; in assay [6] (setting [7]), 8%; in assay [6] (setting [8]) it was 96% (active); in assay [6] (at 50.0 µM), 93.9% (active).

With `C/C(O)=C(/C=N\C(=S)Nc1ccc(Cl)c(Cl)c1)C(=O)Nc1ccccc1C`, the growth inhibition is -11% in assay [1] (setting [7]); 40% in assay [1] (setting [8]); 67% in assay [1] (at 50.0 µM); -6% in assay [2] (setting [7]); 26% in assay [2] (setting [8]); 39.6% in assay [2] (at 50.0 µM). Also, the growth inhibition in assay [3] (setting [7]) was 1%; in assay [3] (setting [8]) it was 22%; in assay [3] (at 50.0 µM), 73.5% (active); in assay [4] (setting [7]), -7%; in assay [4] (setting [8]) it was 34%; in assay [4] (at 50.0 µM), -10.2%. The growth inhibition in assay [5] (setting [7]) is -15%; in assay [5] (setting [8]) it was 13%; in assay [5] (at 50.0 µM), 51.6%; in assay [6] (setting [7]) it was 11%; in assay [6] (setting [8]), 22%; in assay [6] (at 50.0 µM), 57.7%.

On to `Cc1ccc(S(=O)(=O)CC2(Br)Cc3ccccc3C2=O)cc1` (centres undefined), for which the growth inhibition in assay [1] (setting [7]) was 79% (active); in assay [1] (setting [8]), 99% (active); in assay [1] (at 50.0 µM) it was 97.3% (active); in assay [2] (setting [7]) it was 76% (active); in assay [2] (setting [8]) it was 99% (active); in assay [2] (at 50.0 µM), 98.8% (active). The growth inhibition was 86% (active) in assay [3] (setting [7]); 99% (active) in assay [3] (setting [8]); 99.1% (active) in assay [3] (at 50.0 µM); 24% in assay [4] (setting [7]); 99% (active) in assay [4] (setting [8]); 98.2% (active) in assay [4] (at 50.0 µM). Besides, the growth inhibition is 85% (active) in assay [5] (setting [7]); 99% (active) in assay [5] (setting [8]); 99% (active) in assay [5] (at 50.0 µM); 75% (active) in assay [6] (setting [7]); 98% (active) in assay [6] (setting [8]); 98.5% (active) in assay [6] (at 50.0 µM).

Take `CN(CCO)CCn1cnc2c1c(=O)n(C)c(=O)n2C`: the growth inhibition in assay [1] (setting [7]) is -7%; in assay [1] (setting [8]), 5%; in assay [1] (at 50.0 µM), -36.7%; in assay [2] (setting [7]), -8%; in assay [2] (setting [8]), 9%; in assay [2] (at 50.0 µM) it was -13.9%. The growth inhibition is 7% in assay [3] (setting [7]); -2% in assay [3] (setting [8]); 1.65% in assay [3] (at 50.0 µM); -15% in assay [4] (setting [7]); -12% in assay [4] (setting [8]); -21.8% in assay [4] (at 50.0 µM). Besides, the growth inhibition is -4% in assay [5] (setting [7]); 9% in assay [5] (setting [8]); -7.15% in assay [5] (at 50.0 µM); -11% in assay [6] (setting [7]); -1% in assay [6] (setting [8]); -5.9% in assay [6] (at 50.0 µM).

In the case of `N#CC1=C(N)OC(c2ccccc2)=C(C#N)C1c1ccccc1[N+](=O)[O-]` (centres undefined), the growth inhibition was 5% in assay [1] (setting [7]); 5% in assay [1] (setting [8]); -8.2% in assay [1] (at 50.0 µM); 9% in assay [2] (setting [7]); 8% in assay [2] (setting [8]); 38.1% in assay [2] (at 50.0 µM). Also, the growth inhibition was 12% in assay [3] (setting [7]); -8% in assay [3] (setting [8]); 22.7% in assay [3] (at 50.0 µM); 11% in assay [4] (setting [7]); 5% in assay [4] (setting [8]); 72.5% (active) in assay [4] (at 50.0 µM). The growth inhibition in assay [5] (setting [7]) is -1%; in assay [5] (setting [8]), -4%; in assay [5] (at 50.0 µM), 39.1%; in assay [6] (setting [7]) it was 2%; in assay [6] (setting [8]), 7%; in assay [6] (at 50.0 µM), 23.3%.
